# Measured values as given in PubChem BioAssay AID2501 (Southern Research Specialized Biocontainment Screening …, 2010).
# The whole screen tested about 2,200 compounds, of which about 1,200 (55%) were called active. Cut-off not given; nearly all actives show IC50 up to about 92 µM. So high a share suggests a set chosen from earlier hits. Some of the results follow.
# Assay: counter assay for TAg ATPase ADP read-out – biochemical, ADP-Hunter, fluorescence, counter-screen (AID 2501);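 further: purified T antigen ATPase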;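 on inhibition: 0% = enzyme with vehicle and 100% = reference inhibitor wells; higher means more inhibition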
# Conditions: series mostly up to 100 µM; inhibition: at the top concentration
SMILES,inhibition,IC50
CC1(C)CC(=O)C=C(NCCc2ccccc2)C1,-19.5% (inactive),
O=C(OCCCN1CCOCC1)c1ccc(O)c(O)c1,,9.99 µM (active)
O=C(O)c1cccc(S(=O)(=O)Nc2ccc3oc(=O)sc3c2)c1,24.3% (inactive),
Nc1ccc(OC(=O)Nc2ccc(O)cc2)cc1,,3.47 µM (active)
CCCOCC1CC(CCc2nc(=S)[nH][nH]2)C(=O)O1 (stereo not given),17% (inactive),
COC(=O)C1=C(O)/C(=C\c2ccc(CNS(=O)(=O)c3ccccc3)o2)N=C1C,-5.11% (inactive),
CCOC(=O)c1c(N)ssc1=S,20.8% [at 12.5 µM] (inactive),
C/C(=N\NC(=O)Cn1cc([N+](=O)[O-])cn1)c1ccc(O)cc1,,10.7 µM (active)
CCS(=O)(=O)C1=NN2C(=N)/C(=C\c3ccc(SCc4ccco4)o3)C(=O)N=C2S1,21.2% (inactive),
CCc1cccc2c(C(=O)CN3C(=O)NC(C)(c4cccc5ccccc45)C3=O)c[nH]c12 (stereo not given),-8% (inactive),
CCN(CC)c1ccc(NC(=O)c2cc3c(OC)cccc3[nH]2)cc1,27.4% (inactive),
CC(=O)Nc1ccc(S(=O)(=O)N2CCN(Cc3ccccc3[N+](=O)[O-])CC2)cc1,-7.97% (inactive),
CCCC(=O)O[C@]1(C(=O)CO)CC[C@H]2[C@@H]3CCC4=CC(=O)CC[C@]4(C)[C@H]3[C@@H](O)C[C@@]21C,23.6% (inactive),
O=C1/C(=C/C=C/c2ccco2)SC(=S)N1NS(=O)(=O)c1ccccc1,22.8% [at 12.5 µM] (inactive),
CCOC(=O)CNc1c(-c2ccc(O)cc2)nc2ccc(Cl)cn12,,2.95 µM (active)
C(=Nc1ccc(Nc2ccccc2)cc1)c1ccc2ccccc2c1,,6.4 µM (active)
CN(C)c1ccc(N2C(=O)CC(Nc3ccc(N4CCOCC4)cc3)C2=O)cc1 (stereo not given),,4 µM (active)
CC(=O)Nc1ccc(OCCOc2ccc(/C=C3\C(=N)N4N=C(C)SC4=NC3=O)cc2)cc1,-24.2% (inactive),
CCOC(=O)c1ccc(S(=O)(=O)Nc2nc3cc(S(=O)(=O)NC4=NCCCCC4)ccc3s2)cc1,-36.8% (inactive),
Cc1ccc(NC(=O)CNC(=O)c2cccs2)nc1,-35.3% (inactive),
Cc1cccc(NC(=O)c2cc(Cl)nc3ccccc23)c1,-15.5% (inactive),
COc1cccc2c(N/N=C/c3ccc(O)c(O)c3)cc(C)nc12,,10.2 µM (active)

SMILES,inhibition,IC50
O=C(O)c1ccc(-n2nc(-c3ccccc3)c3ccccc3c2=O)cc1,-5.05% (inactive),
Cc1cc(O)c(C=O)c2c1C(=O)Oc1c(CO)c(O)c3c(c1O2)C(O)OC3=O (stereo not given),-13.8% (inactive),
CCOC(=O)C1(CCc2ccccc2)CCN(C(=O)CCc2cnn(C)c2)CC1,-29.5% (inactive),
N#C/C(=C\c1ccc(N2CCOCC2)o1)C(=O)Nc1ccc(O)cc1,,1.66 µM (active)
Oc1ccc(-c2csc(Nc3ccccn3)n2)cc1O,,11.2 µM (active)
C=CCOc1ccccc1CNc1ccc2[nH]c(=O)[nH]c2c1,,5.14 µM (active)
O=c1c2ccccc2sn1-c1cc(S(=O)(=O)N2CCOCC2)ccc1N1CCOCC1,,12.5 µM (active)
Cc1ccsc1/C=C1/C(=O)NN(c2ccccc2)C1=O,,1.75 µM (active)
O=C(NC(=S)Nc1ccc(O)cc1)c1cncc(Br)c1,,3.94 µM (active)
Cc1cc(=O)c2ccccc2s1,-17.1% (inactive),
COc1cc(C(=O)Nc2ccc(N(C)C)cc2)cc(OC)c1OC,,5.06 µM (active)
O=C1C=CC(=O)N1c1ccc(O)cc1,29.8% (inactive),
O=C(O)c1ccccc1NS(=O)(=O)c1cccc(-n2sc3ccccc3c2=O)c1,,9.24 µM (active)
Oc1ccc(/C=N/Nc2cc(N3CCOCC3)nc(N3CCOCC3)n2)cc1O,,4.67 µM (active)
COc1ccc(N2CCC(CNC(=O)Nc3ccccc3)C2)cc1 (stereo not given),,8.01 µM (active)
CCOC(=O)Cn1cc(C#N)c(=O)[nH]c1=O,-7.22% (inactive),
Cc1ccc(C)n1-c1ccncc1,-33% (inactive),
COCC(C)NC(=O)c1cccc([N+](=O)[O-])c1 (stereo not given),-5.06% (inactive),
CS(=O)(=O)N1CCc2cc(C(=O)Nc3ccc(O)cc3)ccc21,,7.2 µM (active)
CN(C)c1ccc(NC(=O)CCN2CCN(c3ccccn3)CC2)cc1,,4.88 µM (active)
O=C(Cn1cnc2c(nnn2Cc2ccccc2)c1=O)Nc1ccc2c(c1)OCCO2,-28.1% (inactive),
CCOc1ccc(NCc2cccn2-c2nnc(N3CCC(C(=O)NCCCN4CCCCC4C)CC3)s2)cc1 (stereo not given),,6.99 µM (active)

SMILES,inhibition,IC50
CCCCCCC1CCC(C(=O)N2CCOCC2)CC1 (stereo not given),14.4% [at 50 µM] (inactive),
CC(=O)Nc1ccccc1O,,2.63 µM (active)
C/C=C/C=C/C(=O)Nc1cccc(C2=NOC3(C2)C[C@H](C(N)=O)N(C(=O)CC(c2ccccc2)c2ccccc2)C3)c1 (stereo not given in full),-4.69% (inactive),
CN(C)CCNC(=O)C(=O)Nc1ccc2c(c1)N(S(=O)(=O)c1cccs1)CCC2,-3.08% (inactive),
O=C(c1ccc(-c2ccccc2Cl)s1)N1CCOCC1,1.32% (inactive),
COc1cccc(NC(=O)CC2(CC(=O)O)CCCC2)c1,-18.3% (inactive),
Oc1ccc(/C=N/NC(=S)NCCN2CCOCC2)c(O)c1,,4.25 µM (active)
COc1ccccc1N1CCN(C(=O)C2CCN(S(=O)(=O)c3ccc(C)cc3)CC2)CC1,-16.4% (inactive),
O=C(N/N=C/c1ccc(-c2ccc(S(=O)(=O)Nc3ncccn3)cc2)o1)c1cc2ccccc2cc1O,17.8% (inactive),
CCOC(=O)C1CCN(c2ncnc3c2nnn3Cc2ccccc2Cl)CC1,-12.6% (inactive),
Nc1ccc(Nc2ccccc2)c(S(=O)(=O)O)c1,,4.02 µM (active)
Brc1ccc(-c2n(-c3ccccn3)c3ccccc3[n+]2-c2ccccn2)cc1,1.83% (inactive),
O=C1CC(c2ccc(O)c(O)c2)Oc2c1ccc(O)c2O (stereo not given),,13.6 µM (active)
O=C([C@H](Cc1ccccc1)NS(=O)(=O)c1ccc(Cl)cc1)N1CC[C@@]2(O)CCCC[C@H]2C1,,18.9 µM (active)
O=C(N/N=C/c1ccc(O)c(O)c1)c1cccc(S(=O)(=O)N2CCCC2)c1,,4.88 µM (active)
CCOC(=O)C1CCCN(C(=O)Cn2sc3nc(C)cc(C)c3c2=O)C1 (stereo not given),20.5% (inactive),
CCN(CC)C(=S)SSC(=S)N(CC)CC,-2.02% (inactive),
CN(C)c1ccc(NC(=O)CSc2nnc(-c3ccco3)c(-c3ccco3)n2)cc1,,6.24 µM (active)
CNc1nc(-c2ccccc2)[n+](-c2ccc(C)cc2)s1,,18.6 µM (active)
O=C(/C=C/c1ccc(Br)o1)NCc1ccccc1,0.14% (inactive),
CCOc1ccc2ccccc2c1C(=O)N[C@@H]1C(=O)N2[C@@H]1SC(C)(C)[C@@H]2C(=O)O,25.5% (inactive),
